Compound activity (PubChem BioAssay)
An excerpt weighted towards active compounds, which were near 1.6% of everything screened.
KCNQ2 inh: inhibitors of rat KCNQ2 potassium channel | O88943 | CHO-K1 KCNQ2, FluxOR thallium flux, 20 min; hits give low values | B-score at 10 µM | actives 1.1% (n = 310,000);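 active = fluorescence ratio B-score at most minus 3 library SDs, with starting brightness B-score within 2 library SDs, cut at about -5.5 in these data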
KCNQ2 pot: enhances the rat KCNQ2 potassium channel; O88943; actives 0.54% (n = 310,000); CHO-K1 KCNQ2, FluxOR thallium flux fluorescence; hits give high values; B-score at 10 µM;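 active = fluorescence ratio B-score at least 3 SD of library B-scores, with initial fluorescence B-score within 3 of them, cut at about 5.3 in these data; same plate scores as AID 2156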;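 also: B-score of peak minus minimum over baseline fluorescence ratio after K+ and Tl+ stimulus; positive B-score means potentiation of KCNQ2 with more thallium influx and brighter signal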
KCNQ2 block conf: confirmation of rat KCNQ2 potassium channel inhibitors; actives 57% (n = 1,000); KCNQ2-expressing cells, thallium flux, inhibition; hits give low values; activity change, negative = inhibition, % at 10 µM; AID 493025; shares compounds with KCNQ2 inh
KCNQ1 spec: human KCNQ1 activity in KCNQ2 inhibitor specificity screen | KCNQ1-expressing cells, FluxOR thallium flux fluorescence; hits give low values | AID 493026 | activity change, negative = inhibition, % at 10 µM | actives 15% (n = 1,000) | shares compounds with KCNQ2 inh;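 active = activity change at least 3 SD of negative controls below their mean in both duplicate wells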;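 also: CHO cells stably transfected with KCNQ1 and depolarized by potassium stimulus; peak minus minimum fluorescence over baseline after thallium addition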
Target sequence (P51787 whole entry, looked up): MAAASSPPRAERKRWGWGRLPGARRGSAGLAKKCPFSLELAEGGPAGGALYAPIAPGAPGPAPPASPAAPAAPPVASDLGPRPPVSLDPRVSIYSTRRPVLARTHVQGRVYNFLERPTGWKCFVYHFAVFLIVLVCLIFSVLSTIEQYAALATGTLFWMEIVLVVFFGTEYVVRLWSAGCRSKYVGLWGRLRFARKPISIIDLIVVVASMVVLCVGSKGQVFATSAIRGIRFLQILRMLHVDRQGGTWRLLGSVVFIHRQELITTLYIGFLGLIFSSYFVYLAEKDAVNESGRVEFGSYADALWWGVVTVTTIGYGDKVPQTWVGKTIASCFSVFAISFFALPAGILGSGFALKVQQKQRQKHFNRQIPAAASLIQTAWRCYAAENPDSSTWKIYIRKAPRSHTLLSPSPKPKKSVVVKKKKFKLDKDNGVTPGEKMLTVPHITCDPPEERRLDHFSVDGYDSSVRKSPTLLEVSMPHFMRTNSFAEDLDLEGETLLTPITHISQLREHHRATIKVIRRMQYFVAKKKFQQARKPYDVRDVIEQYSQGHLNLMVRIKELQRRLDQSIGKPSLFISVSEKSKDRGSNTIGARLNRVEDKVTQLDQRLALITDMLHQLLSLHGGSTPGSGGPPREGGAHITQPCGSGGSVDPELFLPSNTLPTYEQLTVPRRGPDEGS
CHO Tl ctr: KCNQ2 inhibitor counter-screen hit in parental CHO cells; shares compounds with KCNQ2 inh; thallium flux counter-screen; hits give low values; activity change, % at 10 µM; actives 14% (n = 1,000)
KCNQ2 inh confirm: blocks rat KCNQ2 current in automated patch clamp. shares compounds with KCNQ2 inh. KCNQ2-expressing cells. calls only at 10 µM. actives 49% (n = 550)
Each line names hits and unclear results; the compound was inactive in the other large screens (follow-up assays come after a bar, where shown). Unless noted, no rule for the calls is given here.

COc1cc(/C=C/C(=O)O)cc(S(=O)(=O)NC2CC2)c1OC	none
COc1ccc(CNC(=S)Nc2ccccc2-c2ccccc2)cc1	KCNQ2 inh -7.63 | KCNQ2 block conf -32.0% | KCNQ1 spec inactive | CHO Tl ctr inactive | KCNQ2 inh confirm active
CCCn1c(=O)c(C(=O)NC(C)c2ccccc2)c(O)c2ccccc21 (stereo not given)	KCNQ2 inh -11 | KCNQ2 block conf inactive | KCNQ1 spec inactive | CHO Tl ctr inactive
O=C(COc1ccccc1F)Nc1nnc(C2CCCC2)s1	none (no result: KCNQ2 pot)
CCN(CC)CC#CCOC(c1ccccc1)c1ccccc1	none (no result: KCNQ2 pot)
COc1ccc(/C=N/NC(=S)SC)cc1OC	none
CN1CCN(c2ccc(Cl)cc2NC(=O)c2cccc(S(=O)(=O)N(C)C)c2)CC1	none (no result: KCNQ2 pot)
COc1cccc(NC(=O)CN(C2=NC3CS(=O)(=O)CC3S2)c2cccc(C)c2)c1 (stereo not given)	none
CCC(C)Sc1cccc(-c2nc3ccc(Cl)cn3c2NCc2ccccc2)c1 (stereo not given)	KCNQ2 inh -7.3 | KCNQ2 block conf -33.0% | KCNQ1 spec -37.5% | CHO Tl ctr -25.0% | KCNQ2 inh confirm active
CCN1C(=O)CSC1=NC12CC3CC(CC(C3)C1)C2	KCNQ2 inh -7.8 | KCNQ2 block conf -32% | KCNQ1 spec -30% | CHO Tl ctr -30% | KCNQ2 inh confirm inactive
COC(=O)CCC(C)N1CCC(Oc2ccc(C(=O)NCc3ccccn3)cc2)CC1 (stereo not given)	none (no result: KCNQ2 pot)
CC(C)C(O)(C#CCN1CCCCCC1)c1ccccc1 (stereo not given)	none
CCNc1nc(NC(C)C)nc(SCCOC(=O)c2ccccc2)n1	none (no result: KCNQ2 pot)
Cc1cccc(OCc2nnc(SCC(=O)N3CCCC3)o2)c1	none (no result: KCNQ2 pot)
COc1ccccc1OCC(=O)NN=C(Cc1ccccc1)Cc1ccccc1	KCNQ2 inh -6.7 | KCNQ2 block conf -32% | KCNQ1 spec inactive | CHO Tl ctr inactive | KCNQ2 inh confirm active
Cc1onc(-c2ccccc2)c1C(=O)Nc1ccncc1	none
CC(C)=CCc1c(-c2ccc(O)cc2O)oc2cc3c(c(O)c2c1=O)C=CC(C)(C)O3	none (no result: KCNQ2 pot)
COc1ccc(CCN(C)C(=O)CNC(=O)Cc2cccc3ccccc23)cc1OC	none (no result: KCNQ2 pot)
Cc1nc2ccccc2n1S(=O)(=O)c1ccc(S(=O)(=O)N2CCCCCC2)cc1	none (no result: KCNQ2 pot)
Cc1ccc(C)c(N2CCN(C(=O)C(Cc3ccccc3)n3cccc3)CC2)c1 (stereo not given)	KCNQ2 inh -7.03 | KCNQ2 block conf -24.0% | KCNQ1 spec inactive | CHO Tl ctr inactive | KCNQ2 inh confirm inactive
CC1CCN(C(=O)c2cc3nc(-c4ccccc4)cc(-c4ccccc4)n3n2)CC1	KCNQ2 inh -7.8 | KCNQ2 block conf -35% | KCNQ1 spec inactive | CHO Tl ctr inactive | KCNQ2 inh confirm inactive
COc1ccc(Br)cc1C(=O)Nc1ccccc1-c1ccccc1	KCNQ2 inh -9.33 | KCNQ2 block conf -15.0% | KCNQ1 spec inactive | CHO Tl ctr inactive | KCNQ2 inh confirm inactive
CC(C)C/C=C1\CCc2c([nH]c3ccccc23)C1=O	none
CCOC(=O)C1(Cc2ccccc2)CCCN(Cc2ccc(OCCO)cc2)C1 (stereo not given)	none
COc1cc(-c2nc3cnccn3c2Nc2ccccc2)ccc1O	none
CC(NC(=O)COc1ccccc1-c1ccccc1)c1ccccc1 (stereo not given)	KCNQ2 inh -6.9 | KCNQ2 block conf -34% | KCNQ1 spec -30% | CHO Tl ctr -24% | KCNQ2 inh confirm active
O=C(CCN1CCOCC1)c1ccccc1	KCNQ2 inh -9.89 | KCNQ2 block conf inactive | KCNQ1 spec inactive | CHO Tl ctr inactive
COc1ccc(/C=N/NC(=O)CNC(=O)c2ccncc2)cc1OC	none
COc1cc(-c2cc(C(=O)Nc3c(Cl)cc(Cl)cc3Cl)c3ccccc3n2)cc(OC)c1OC	KCNQ2 inh -7.2 | KCNQ2 block conf -25% | KCNQ1 spec inactive | CHO Tl ctr inactive | KCNQ2 inh confirm active
CCC(C)N(C(=O)COc1ccccc1C(=O)NCc1ccccc1)C1CCS(=O)(=O)C1 (stereo not given)	none (no result: KCNQ2 pot)
COc1ccc(N2CCC(CNC(=O)Nc3ccc(C)c(C)c3)C2)cc1 (stereo not given)	none
COc1ccc(Cl)cc1NC(=O)CSc1nnc(-c2ccco2)o1	none
CCc1nc(Nc2ccc3c(c2)OCCO3)c2oc3ccccc3c2n1	none (no result: KCNQ2 pot)
Cc1ccc(C(=O)c2c(NC(=O)c3ccccc3C)sc(C)c2C)cc1	KCNQ2 inh -11 | KCNQ2 block conf -28% | KCNQ1 spec inactive | CHO Tl ctr inactive | KCNQ2 inh confirm inactive
c1ccc(-c2n[nH]c(-c3ccccn3)n2)nc1	none
O=C(CSc1nnc(-c2ccc(Cl)cc2)n1Cc1ccco1)Nc1ccc2c(c1)OCCO2	none
COC(=O)c1c(NC(=O)Cc2cccs2)sc2c1CCCC2	KCNQ2 inh -8.4 | KCNQ2 block conf -30% | KCNQ1 spec inactive | CHO Tl ctr inactive | KCNQ2 inh confirm inactive
Cc1ccc(-c2nc3ccccc3c(=O)n2O)cc1	none
COc1ccc(-c2cc(C(=O)N3CC(C)CC(C)C3)c3ccccc3n2)cc1OC (stereo not given)	KCNQ2 inh -11 | KCNQ2 block conf -31% | KCNQ1 spec inactive | CHO Tl ctr inactive | KCNQ2 inh confirm active
CCn1ccnc1CN1CCC(n2nccc2NC(=O)c2ccccc2OC)CC1	none
CCn1c(=O)c(C(=O)NC(C)c2ccccc2)c(O)c2ccccc21 (stereo not given)	none (no result: KCNQ2 pot)
CCOc1ccc(N(Cc2ccc(OC)cc2)C(=O)c2ccco2)cc1	none (no result: KCNQ2 pot)
CCOC(=O)CNc1c(-c2ccccc2)nc2ccc(Cl)cn12	KCNQ2 inh -7.04 | KCNQ2 block conf -32.5% | KCNQ1 spec inactive | CHO Tl ctr inactive | KCNQ2 inh confirm active
COc1cccc(-c2nc(-c3ccc4c(c3)-c3ccccc3S4(=O)=O)c(-c3ccccc3)[nH]2)c1OC	KCNQ2 inh -8.9 | KCNQ2 block conf -26% | KCNQ1 spec inactive | CHO Tl ctr inactive | KCNQ2 inh confirm inactive
O=C(N1CCN(c2ccccc2F)CC1)C12CC3CC(CC(C3)C1)C2	KCNQ2 inh -7.6 | KCNQ2 block conf -26% | KCNQ1 spec inactive | CHO Tl ctr inactive | KCNQ2 inh confirm active
CCOC(=O)c1c(-c2ccc(-c3ccccc3)cc2)csc1NC(=O)CNCCN(C)C	KCNQ2 inh -8.82 | KCNQ2 block conf inactive | KCNQ1 spec inactive | CHO Tl ctr inactive
Cc1ccc(C)c(N2CCN(C(=O)c3ccc4c(c3)c(C)c(C)n4C)CC2)c1	KCNQ2 inh -6.64 | KCNQ2 block conf inactive | KCNQ1 spec inactive | CHO Tl ctr inactive
O=C(COC(=O)Cc1c[nH]c2ccccc12)Nc1ccccc1	none (no result: KCNQ2 pot)
CCOC(=O)c1[nH]c(C)c(C(=O)OCc2ccccc2F)c1C	none (no result: KCNQ2 pot)
O=C(O)CCn1c(SCc2ccccc2)nc2ccccc21	none
C=CCSC1=C(C#N)C(c2ccccc2)CC(=O)N1 (stereo not given)	none
Cc1cccc(/C=N/NC(=O)c2ccccc2OCc2cccc(Br)c2)n1	none (no result: KCNQ2 pot)
c1ccc(OCc2noc(CN3CCC(C4CCCCC4)C3)n2)cc1 (stereo not given)	none
O=C(Nc1cccc(-c2csc(Nc3cccc(C(F)(F)F)c3)n2)c1)c1ccccc1	none
